3CLpro inhibitor: SARS-CoV 3CLpro protease inhibitors, primary screen, biochemical, quenched FRET. Replicase polyprotein 1ab (Severe acute respiratory syndrome coronavirus), P0C6X7. recombinant SARS-CoV 3CLpro, quenched FRET peptide cleavage. inhibition, % at 6 µM. 0.14% of 290,000 active; in the data active = inhibition above about 12%
BJeLR viability: MLPCN primary cell-based screen for lethality selective to Ras in HRASV12 cells. 0.17% of 300,000 active. BJeLR (HRASV12) viability, CellTiter-Glo ATP luminescence, 48 h. AID 1554, 2009. inhibition, % (no concentration beside the values); in the data active = inhibition above about 50%
PriA SSB inh: inhibitors of Klebsiella pneumoniae PriA binding to SSB C-terminal tail, primary screen, biochemical, AlphaScreen | AlphaScreen SSBct-PriA binding, biotinylated peptide | PriA–SSB C-terminal tail interaction (Klebsiella pneumoniae) | inhibition, % at 33 µM | AID 1272365, 2023 | 0.6% of 430,000 active; in the data active = inhibition mostly above about 37%, no sharp cut-off; inactive = mostly below about 20%;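 note: plate controls were negative control peptide for no effect and reference peptide for full effect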
PrPC surface inh: inhibitors of human cell surface prion protein PrPC, primary screen, cell-based, TR-FRET | TR-FRET read-out | AID 720596, 2013 | inhibition, % at 13.8 µM | 0.43% of 370,000 active; in the data active = inhibition above about 24%; note: 0% = median of the test wells and 100% = reference compound wells
PrP 5UTR inh: inhibition of PrP 5' UTR reporter expression. inhibition, % (concentration not given with the values). AID 488862, 2010. 0.35% of 340,000 active. cell-based PrP 5' UTR mRNA reporter, plate reader; in the data active = inhibition above about 52%; note: 0 = median of the neutral control wells
* hit, by the source's call; / = no result shown; ! = a repeat was not active. A selection: hits, their analogues and other compounds. The true share with any hit is near 1.2%.

SMILES	3CLpro inhibitor	BJeLR viability	PriA SSB inh	PrPC surface inh	PrP 5UTR inh
CCN(CC)CCN(C(=O)Cc1cccc2ccccc12)c1nc2cc3c(cc2s1)OCO3	/	/	35*	/	/
O=C(Nc1ccncc1NC(=O)c1ccc([N+](=O)[O-])s1)c1ccc([N+](=O)[O-])s1	/	/	-8	/	/
C[C@@H]1C=CC(=O)O[C@@H]1c1ccc(C(F)(F)F)cc1	-3	92*	/	/	/
CC(=O)C[C@H](O)CC(=O)[C@H]1OC(=O)CCCCCc2ccccc21	/	/	-9	0	-26
CCC(Sc1ccc2nnc(-c3ccccn3)n2n1)C(=O)O (stereo not given)	/	/	103*	/	/
CCN1C(=O)NC(=O)/C(=C\c2cn(CC(=O)N3CCCC3)c3ccccc23)C1=O	4	7	0	3	-6
Cc1cc(C)n(CC(=O)Nc2ccc(Cl)cc2)c(=O)c1-c1nc(-c2ccc(Cl)cc2)no1	/	/	-6	/	/
Cc1ccc(NC(=O)C(C)Oc2cccc(Br)c2)c([N+](=O)[O-])c1 (stereo not given)	/	/	49*	/	/
Cc1c(C(=O)O)sc2nc(SC/C=C/c3ccccc3)nc(N)c12	/	/	-9	/	/
Cc1ccc(NC(=S)N/N=C/c2ccc([N+](=O)[O-])s2)cc1	-3	-10	/	-18	-1
COc1ccccc1OCC(=O)Nc1cc(C)nn1-c1nc2c(cnn2-c2cccc(C)c2C)c(=O)[nH]1	/	/	42*	/	/
CCCCn1c(NC(=O)c2ccccc2)c(S(=O)(=O)c2ccc(C)cc2)c2nc3ccccc3nc21	/	/	54*	/	/
CCCN1CCCc2cc(CCNC(=O)C(C)C)ccc21	/	/	59	/	/
CSCc1ccc(C(=O)Nc2nc(-c3ccccn3)cs2)cc1	/	/	114*	/	/
COc1ccccc1-c1nc(C#N)c(N2CCN(c3ccccc3)CC2)o1	0	8	51*	0	-4
O=C(CN1CCCC1)Nc1sc2c(c1C(=O)Nc1ccc(Br)cc1)CCC2	-1	0	75*	-5	-6
Cn1cccc1-c1cc(C(=O)N/N=C/c2ccc(F)cc2)[nH]n1	0	-2	/	-4	-10
O=[N+]([O-])c1ccc(N2CCCCC2)c2ncccc12	0	1	51*	-25	-34
Cc1ccc(Nc2nc(N)nc(CCl)n2)c(C)c1	-3	121*	5	-7	-58
O=C(NNc1ccc(Cl)cc1)c1c(F)cccc1Cl	-1	3	-5	-6	-9
O=C(Nc1ccc(CN2CCN(c3ccccn3)CC2)cc1)Nc1ccc2c(c1)OCO2	/	/	50*	/	/
O=C(Nc1nc(-c2ccccn2)cs1)c1ccco1	7	8	49*	19	-7
C[n+]1cccc2c(Br)ccc([O-])c21	13*	5	1	-30	-7
Cc1csc(=O)n1CC(=O)Nc1nc(-c2ccccn2)cs1	/	/	107*	/	/
COCCn1c(C)cc(C(=O)COc2ccc(C)nc2[N+](=O)[O-])c1C	-1	0	47*	-3	19
SMILES	3CLpro inhibitor	BJeLR viability	PriA SSB inh	PrPC surface inh	PrP 5UTR inh
Cc1noc(C)c1S(=O)(=O)NCCn1nc(-n2cncn2)ccc1=O	/	/	-11	/	/
COC(=O)c1c(NC(=O)COc2ncnc3ccccc23)sc(C)c1C	2	-9	-8	3	-12
O=C(CSc1ccc(-c2ccccn2)nn1)NCc1ccc(F)cc1	-2	14	3	-1	-16
COc1cc(NC(=O)NCC(c2ccc3c(c2)CCCN3C)N2CCCC2)cc(OC)c1 (stereo not given)	/	/	40*	/	/
CC1(C)Cc2cccc(OCC(=O)NCc3cccnc3-c3ccsc3)c2O1	/	/	-22	/	/
CCOc1ccc(-n2nc3c(=O)[nH]nc(C)c3c2C)cc1	6	-2	-14	2	-35
Cc1cc(C(=O)N/N=C/c2c(CO)cnc(C)c2O)c2ccccc2n1	4	-9	/	0	4
COc1ccc(NC(=O)CSc2ccc(F)cc2)c([N+](=O)[O-])c1	/	/	65*	/	/
COc1ccc(N=C2S/C(=C\c3ccc(N4CCOCC4)o3)C(=O)N2CCc2c[nH]c3ccccc23)cc1	9	-6	/	/	-8
CCC(=Cc1sc2ccc(OC)cc2[n+]1CCCS(=O)(=O)[O-])C=C1Sc2ccc(OC)cc2N1CC	/	/	0	/	/
COc1cc([C@H]2c3[nH]c4ccccc4c3C[C@H]3C(=O)N4[C@@H](c5cc(OC)c(OC)c(OC)c5)c5[nH]c6ccccc6c5C[C@H]4C(=O)N23)cc(OC)c1OC	-1	83*	-3	/	-5
CCCN1CCCc2cc(CCNS(=O)(=O)c3ccc(Cl)cc3)ccc21	/	/	62*	/	/
NC(=NOC(=O)c1ccc([N+](=O)[O-])cc1)c1ccccn1	/	/	-4	/	/
C/C(=C/C(=O)O)C(=O)Nc1nc(-c2cccs2)cs1	/	/	-12	/	/
C/C(=C\CNc1ncnc2nc[nH]c12)CO	/	-3	-14	4	-10
Cc1cc2cc(CNS(=O)(=O)c3ccc(Br)cc3)ccc2n1C	/	/	36*	/	/
Cc1ccc(NC(=O)Cn2cccc(-c3nc(-c4ccc(Br)cc4)no3)c2=O)c(C)c1	/	/	-17	/	/
Cc1cc(NC(=O)C(=O)N2CCOCC2)n(-c2nc3c(c(=O)[nH]2)CCC3)n1	/	/	-5	/	/
N#Cc1ccc(C(=O)OCCNC(=O)c2cccnc2)cc1	/	/	-10	/	/
CCOc1cccc2cc(C(=O)Nc3ccc4c(c3)C(=O)N(C)C4=O)oc12	/	/	13	/	/
O=C(CCCSc1ccc(NC(=O)C2CC2)nn1)Nc1nccs1	/	/	-4	/	/
COc1ccc(F)cc1CN1CCN(C(=O)CCC(=O)Nc2nnc(CC(C)C)s2)CC1	-6	62*	-12	-1	-13
COc1ccc(Br)c(C(=O)N2CCC(S(=O)(=O)c3nncn3C)CC2)c1	/	/	-39	/	/
Oc1ccc(Cc2ccc(O)c3ncccc23)c2cccnc12	/	/	72*	/	/
Cc1nn(Cc2ccc(C(=O)N3CCCC3)o2)c(C)c1[N+](=O)[O-]	1	0	4	0	-6
SMILES	3CLpro inhibitor	BJeLR viability	PriA SSB inh	PrPC surface inh	PrP 5UTR inh
Cc1ccc(CC(=O)Nc2nnc(-c3cccnc3)o2)c(C)c1	/	/	13	/	/
CCOc1ccc(-c2c(C)n(-c3ccc(OCC)cc3)c3[n+]2CCCCC3)cc1	2	70*	-2	28*	-10
CCN(CCNC(=O)C1CCCN(Cc2nc(-c3ccc(OC)cc3)oc2C)C1)c1ccccc1 (stereo not given)	3	-3	48*	-3	-5
CCC(C)n1ncn(-c2ccc(N3CCN(c4ccc(OCC5COC(Cn6cncn6)(c6ccc(Cl)cc6Cl)O5)cc4)CC3)cc2)c1=O (stereo not given)	-1	6	8	-3	14
Cc1ncc(CO)c(C=NNc2ccc(C(F)(F)F)cn2)c1O	/	/	72*	/	/
Nc1ccc2c(c1)Nc1ccccc1CC2	2	2	58*	6	-40
CC(C)=NNC(=S)NC(C)(C)C	/	/	43*	/	/
COC(=O)Cc1c(C)c2ccc(OCC(C)=O)c(C)c2oc1=O	-1	-4	-17	7	-44
CCC(COC)Oc1cc(NCc2ccccc2)c2ncn(C(C)C)c2c1 (stereo not given)	/	/	63*	-21	-6

Screens as filed in PubChem BioAssay.
